Assay [1] in a line: small molecules captured by biotinylated probe aFSTL3 – biochemical, small-molecule microarray, fluorescence 635/667, stem cell growth factor project, primary screen (AID 1064).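 Further: measures binding of the biotinylated anti-FSTL3 antibody to printed compounds.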 The settings on record: higher = more signal.
Assay [2] is described as follows: binders from COS7 lysate, DM2A8 probe, primary screen, torsin A project, cell lysate, small-molecule microarray, fluorescence 635/667 (AID 1065). The settings on record: higher = more signal, COS7 lysate expressing mutant human TOR1A.
The nature of assay [3]: small molecules captured by biotinylated probe aFGF2 – biochemical, small-molecule microarray, fluorescence 635/667, stem cell growth factor project, primary screen (AID 1067).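 Further: measures binding of biotinylated aFGF2 protein to printed compounds on slides; z-score merges feature fluorescence and signal-to-noise across triplicate slides.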 The settings on record: higher = more signal.
Assay [4] is described as follows: small molecules captured by biotinylated probe aFGF10 – biochemical, small-molecule microarray, fluorescence 635/667, stem cell growth factor project, primary screen (AID 1071).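 Further: score merges 667 nm spot intensity and signal to noise from triplicate slides.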 The settings on record: higher = more signal.
In assay [5] the target is Neurogenic locus notch homolog protein 2 (Homo sapiens) (UniProt Q04721). Put plainly: small molecules binding Notch2 protein – biochemical, small-molecule microarray, 635 nm fluorescence, stem cell growth factors, primary screen (AID 1073). The settings on record: higher = more signal.
Chain of Neurogenic locus notch homolog protein 2 (Homo sapiens) (Q04721 whole entry, looked up, canonical isoform): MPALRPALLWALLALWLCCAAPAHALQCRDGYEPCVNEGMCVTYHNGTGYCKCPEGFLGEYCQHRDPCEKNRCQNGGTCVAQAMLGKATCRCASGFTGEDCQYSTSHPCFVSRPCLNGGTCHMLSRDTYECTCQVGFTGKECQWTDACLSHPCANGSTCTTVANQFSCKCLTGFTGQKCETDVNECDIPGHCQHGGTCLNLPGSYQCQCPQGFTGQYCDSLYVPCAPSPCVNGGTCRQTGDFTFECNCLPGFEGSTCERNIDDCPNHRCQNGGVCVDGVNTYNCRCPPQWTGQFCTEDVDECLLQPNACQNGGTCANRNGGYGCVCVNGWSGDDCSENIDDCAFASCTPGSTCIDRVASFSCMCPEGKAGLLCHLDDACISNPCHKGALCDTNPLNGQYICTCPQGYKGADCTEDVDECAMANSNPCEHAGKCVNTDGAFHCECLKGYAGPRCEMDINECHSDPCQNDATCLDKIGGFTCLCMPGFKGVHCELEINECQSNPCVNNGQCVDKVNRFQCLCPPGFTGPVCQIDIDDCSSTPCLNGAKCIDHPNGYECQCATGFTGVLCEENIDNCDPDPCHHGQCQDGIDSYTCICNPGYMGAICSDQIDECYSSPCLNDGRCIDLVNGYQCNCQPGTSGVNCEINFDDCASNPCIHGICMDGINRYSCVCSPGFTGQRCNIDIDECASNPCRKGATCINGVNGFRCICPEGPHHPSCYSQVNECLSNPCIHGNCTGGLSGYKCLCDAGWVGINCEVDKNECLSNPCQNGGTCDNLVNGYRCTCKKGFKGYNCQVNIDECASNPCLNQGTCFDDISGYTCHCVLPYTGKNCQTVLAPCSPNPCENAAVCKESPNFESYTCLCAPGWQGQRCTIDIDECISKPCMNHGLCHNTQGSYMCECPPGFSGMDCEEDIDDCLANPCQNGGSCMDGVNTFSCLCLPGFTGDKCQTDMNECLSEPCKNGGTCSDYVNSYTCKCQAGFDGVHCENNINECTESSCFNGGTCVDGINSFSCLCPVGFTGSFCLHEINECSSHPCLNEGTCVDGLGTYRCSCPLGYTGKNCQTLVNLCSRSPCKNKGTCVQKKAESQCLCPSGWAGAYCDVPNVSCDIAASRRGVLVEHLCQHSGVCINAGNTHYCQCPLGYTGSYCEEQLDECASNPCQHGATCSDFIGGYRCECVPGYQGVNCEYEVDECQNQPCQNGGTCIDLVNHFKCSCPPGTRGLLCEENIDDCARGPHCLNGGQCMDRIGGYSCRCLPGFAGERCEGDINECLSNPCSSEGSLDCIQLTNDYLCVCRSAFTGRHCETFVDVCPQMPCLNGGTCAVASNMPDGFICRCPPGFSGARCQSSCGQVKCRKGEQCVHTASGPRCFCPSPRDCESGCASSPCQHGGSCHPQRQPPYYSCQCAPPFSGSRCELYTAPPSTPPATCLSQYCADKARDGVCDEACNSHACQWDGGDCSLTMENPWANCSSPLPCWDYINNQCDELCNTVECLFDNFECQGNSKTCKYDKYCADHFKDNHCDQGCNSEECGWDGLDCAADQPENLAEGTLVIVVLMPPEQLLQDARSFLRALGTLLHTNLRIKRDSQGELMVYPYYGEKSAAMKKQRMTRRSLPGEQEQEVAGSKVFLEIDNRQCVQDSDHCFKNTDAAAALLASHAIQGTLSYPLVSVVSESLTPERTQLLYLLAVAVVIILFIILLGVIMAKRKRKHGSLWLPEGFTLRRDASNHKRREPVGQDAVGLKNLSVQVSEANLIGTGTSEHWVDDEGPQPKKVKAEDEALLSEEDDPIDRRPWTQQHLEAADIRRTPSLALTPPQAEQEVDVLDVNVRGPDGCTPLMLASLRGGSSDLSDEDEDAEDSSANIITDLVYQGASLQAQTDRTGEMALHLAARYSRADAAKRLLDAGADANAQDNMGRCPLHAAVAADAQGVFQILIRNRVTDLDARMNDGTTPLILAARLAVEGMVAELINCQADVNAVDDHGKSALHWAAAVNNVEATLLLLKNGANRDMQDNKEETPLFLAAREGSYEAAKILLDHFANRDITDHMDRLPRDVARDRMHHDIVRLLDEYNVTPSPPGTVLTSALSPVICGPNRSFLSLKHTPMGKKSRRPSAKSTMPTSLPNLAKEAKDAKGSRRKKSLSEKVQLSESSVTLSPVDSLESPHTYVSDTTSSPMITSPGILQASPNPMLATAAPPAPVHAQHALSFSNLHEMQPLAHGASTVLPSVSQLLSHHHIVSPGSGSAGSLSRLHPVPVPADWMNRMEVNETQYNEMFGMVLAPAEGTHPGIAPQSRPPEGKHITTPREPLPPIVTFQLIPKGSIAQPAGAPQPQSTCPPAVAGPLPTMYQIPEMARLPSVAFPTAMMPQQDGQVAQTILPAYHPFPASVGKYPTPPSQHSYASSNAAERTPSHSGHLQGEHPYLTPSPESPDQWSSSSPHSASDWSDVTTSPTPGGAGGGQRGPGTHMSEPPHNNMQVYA
Assay [6] concerns the target Pro-neuregulin-1, membrane-bound isoform (Homo sapiens) (UniProt Q02297). Put plainly: small molecules binding neuregulin-1 protein – biochemical, small-molecule microarray, fluorescence 635/667, psychiatric disease protein project, primary screen (AID 1075).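 Further: score combines 667 nm spot fluorescence with signal to noise.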 The settings on record: NRG1 binding, 635 nm fluorescence, higher = more signal.
Assay [7] relates to Neuregulin-1 EGF-like domain. Put plainly: small molecules binding NRG1 EGF domain – biochemical, small-molecule microarray, 635 nm fluorescence, primary screen (AID 1081).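 Further: binding of the protein to compounds printed on small-molecule microarray slides.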 The settings on record: higher = more signal.
The nature of assay [8]: FRG1 expression reporter modulators in myotubes – cell-based, C2C12 myotubes, firefly/Renilla luciferase, luminescence, FRG1 inhibition for FSHD, primary screen (AID 1084). The settings on record: FRG1 promoter luciferase, higher = more signal, called active from +8 up or from −8 down.
The nature of assay [9]: small molecules captured by biotinylated probe aFST – biochemical, small-molecule microarray, fluorescence 635/667, stem cell growth factor project, primary screen (AID 1086).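 Further: score merges 667 nm fluorescence with signal-to-noise of each printed compound spot.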 The settings on record: higher = more signal.
Assay [10] in a line: binders of probe aHhip on microarray, primary screen, stem cell growth factor project, biochemical, small-molecule microarray, fluorescence 635/667 (AID 1087).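 Further: score merges spot fluorescence at 667nm with spot signal to noise ratio.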 The settings on record: higher = more signal.
Assay [11] relates to PRMT1 (protein arginine N-methyltransferase 1). Put plainly: small molecules binding arginine methyltransferase PRMT1 – biochemical, small-molecule microarray, 635 nm fluorescence, primary screen (AID 1088).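 Further: binding of Prmt1 protein to compounds spotted on small-molecule microarray slides.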 The settings on record: higher = more signal.
The nature of assay [12]: growth effects on S. cerevisiae YJM789 – YJM789 clinical isolate, OD600, 24 h, basal, primary screen (AID 1089).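 Further: growth of clinical yeast isolate S. cerevisiae YJM 789 seeded 1000 cells per well; test concentration not given here.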 The settings on record: higher = more signal, called active from +8 up or from −8 down.
Assay [13] in a line: S. pombe growth modifiers, basal conditions – strain 972, OD600, 24 h, no modulator, primary screen (AID 1090).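 Further: basal condition with compound alone and no growth modifier present; test concentration not given here.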 The settings on record: S. pombe 972 growth, higher = more signal, called active from +8 up or from −8 down.
A short description of assay [14]: budding yeast growth modifiers under rapamycin – strain BY4716, OD600, 96 h, primary screen (AID 1091). Further: test concentration not given here. The settings on record: S. cerevisiae BY4716 + rapamycin, higher = more signal, called active from +8 up or from −8 down.
Assay [15] has as its target Torsin-1A-interacting protein 2 (Homo sapiens) (UniProt Q8NFQ8). Put plainly: small molecules binding lysate-expressed LULL1 – cell lysate, human LULL1 lysate, 635/667 nm fluorescence, primary screen (AID 1092).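 Further: score merges per-feature 667 nm fluorescence with signal-to-noise.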 The settings on record: small-molecule microarray, hLULL1 lysate binding, 635 nm fluorescence; higher = more signal.
Assay [16] can be described thus: optical density change of DRC41 E. coli – strain DRC41, OD650, 24 h, E. coli filamentation project, primary screen (AID 1093).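 Further: MC1000 strain lacking acrAB efflux and sulA so SOS filamentation is blocked; test concentration not given here.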 The settings on record: E. coli DRC41 growth, higher = more signal, called active from +8 up or from −8 down.
The nature of assay [17]: probe aLefty2 binding to arrayed compounds – biochemical, biotinylated probe, 635/667 nm fluorescence, primary screen (AID 1094).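 Further: score merges spot fluorescence near 667 nm with spot signal-to-noise ratio.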 The settings on record: small-molecule microarray, higher = more signal.
Assay [18] concerns Noggin (protein binding on small-molecule microarray). Put plainly: small molecules binding Noggin protein – biochemical, 635/667 nm fluorescence, primary screen (AID 1095).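 Further: score merges 667 nm feature fluorescence with signal to noise over triplicate slides.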 The settings on record: 635 nm fluorescence, higher = more signal.
In assay [19] the target is Neurogenic locus notch homolog protein 3 (Homo sapiens) (UniProt Q9UM47). Put plainly: small molecules binding NOTCH3 protein – biochemical, 635/667 nm fluorescence, primary screen (AID 1096). The settings on record: small-molecule microarray, 635 nm fluorescence, higher = more signal.
The nature of assay [20]: probe aEGFR binding to arrayed compounds – biochemical, biotinylated probe, 635/667 nm fluorescence, primary screen (AID 1097).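 Further: probe is a biotinylated anti-EGFR antibody binding compounds printed on slides; score combines fluorescence near 667 nm and signal to noise of each spot.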 The settings on record: small-molecule microarray, higher = more signal.

Active and inactive are the calls of the source.

Five molecules from PubChem BioAssay can be followed below.

Chain of Pro-neuregulin-1, membrane-bound isoform (Homo sapiens) (Q02297 whole entry, looked up, the tested form may be a part, canonical isoform): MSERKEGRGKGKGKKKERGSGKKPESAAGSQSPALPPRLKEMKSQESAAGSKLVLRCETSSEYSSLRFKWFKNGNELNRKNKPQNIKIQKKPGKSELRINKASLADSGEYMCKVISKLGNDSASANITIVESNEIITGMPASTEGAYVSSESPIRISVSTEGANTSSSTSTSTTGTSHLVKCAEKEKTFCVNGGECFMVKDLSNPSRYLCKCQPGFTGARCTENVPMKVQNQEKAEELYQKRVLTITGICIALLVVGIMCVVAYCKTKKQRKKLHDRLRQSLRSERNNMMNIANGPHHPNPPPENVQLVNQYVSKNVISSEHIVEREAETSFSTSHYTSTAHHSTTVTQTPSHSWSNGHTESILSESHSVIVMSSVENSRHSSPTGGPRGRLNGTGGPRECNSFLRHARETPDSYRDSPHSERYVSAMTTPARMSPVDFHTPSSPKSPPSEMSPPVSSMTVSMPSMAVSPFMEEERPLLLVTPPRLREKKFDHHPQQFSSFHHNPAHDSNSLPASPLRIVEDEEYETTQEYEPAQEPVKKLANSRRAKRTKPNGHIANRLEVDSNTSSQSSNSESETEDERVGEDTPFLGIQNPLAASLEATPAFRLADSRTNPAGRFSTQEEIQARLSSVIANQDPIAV
Chain of Torsin-1A-interacting protein 2 (Homo sapiens) (Q8NFQ8 whole entry, looked up): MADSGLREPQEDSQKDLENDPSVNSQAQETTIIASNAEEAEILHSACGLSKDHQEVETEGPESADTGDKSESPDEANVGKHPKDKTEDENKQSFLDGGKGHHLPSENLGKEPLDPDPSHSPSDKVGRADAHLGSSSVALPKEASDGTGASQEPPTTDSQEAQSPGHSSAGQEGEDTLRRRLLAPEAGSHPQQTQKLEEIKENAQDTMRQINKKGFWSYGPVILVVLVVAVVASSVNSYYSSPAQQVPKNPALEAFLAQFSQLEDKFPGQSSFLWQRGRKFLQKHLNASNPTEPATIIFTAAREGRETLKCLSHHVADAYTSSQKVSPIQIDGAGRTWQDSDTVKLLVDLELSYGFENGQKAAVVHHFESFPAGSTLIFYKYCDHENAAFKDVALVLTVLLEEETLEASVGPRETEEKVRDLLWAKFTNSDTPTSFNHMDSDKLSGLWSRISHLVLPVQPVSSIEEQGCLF

As for `Cc1nc2cc(Br)ccc2c(=O)n1Cc1cccc(O)c1`, the composite z-score in [1] is -0.473; in assay [2] it was 0.116; in assay [3], 0.0275; in assay [4], 0.659; in [5] it was 0.418; in assay [6], -0.134. Further, the composite z-score in [7] is 1.06; in assay [9], 0.314; in assay [10], 0.409; in assay [11], 1.57; in assay [15], 1.16; in [17], -0.0607. Besides, the composite z-score was 1.33 in assay [18], -0.108 in assay [19] and -0.0474 in [20]. Besides, the z-score is 0.156 (inactive) in assay [8]; 0.104 (inactive) in assay [12]; -1.84 (inactive) in [13]; -0.973 (inactive) in assay [14]; 1.22 (inactive) in assay [16].
Consider `O=C1OCCC/C=C\[C@H]2OC34C=CCN(c5ccc6ccccc6c5)C(=O)[C@H]3N(CCCO)C(=O)[C@@H]4C12` (stereo not given in full), for which the composite z-score in assay [1] is -0.0204; in assay [2] it was 0.994; in assay [3] it was -0.101; in [4], -0.316; in assay [5], -0.631; in assay [6], 0.437. The composite z-score in assay [7] is 0.626; in assay [9], -0.72; in assay [10] it was -0.12; in assay [11], 0.463; in [15], 0.969; in assay [17], -0.091. Also, the composite z-score in assay [18] is -0.534; in [19], 0.0065; in [20], -0.195. In addition, the z-score in assay [8] was 1.2 (inactive); in [12], -1.59 (inactive); in assay [13] it was -0.647 (inactive); in [14] it was -0.597 (inactive); in [16], -0.377 (inactive).
Regarding `O=C1[C@@]23C=C(Br)[C@H](C[C@@H]2COC3)[C@@]12CO2`, the composite z-score in [1] was -0.325; in assay [2], 0.422; in [3], -0.112; in [4] it was 0.38; in [5], 0.32; in assay [6] it was 0.0504. The composite z-score in [7] is 0.0447; in [9], 0.159; in [10] it was -0.268; in [11] it was -0.186; in [15], -0.498; in assay [17] it was -0.124. Moreover, the composite z-score was 0.648 in assay [18], 0.574 in assay [19] and -0.184 in assay [20]. The z-score is -0.214 (inactive) in assay [8]; 0.108 (inactive) in assay [12]; -1.34 (inactive) in [13]; 0.0993 (inactive) in [14]; -1.39 (inactive) in assay [16].
Regarding `Cc1ccc(N2C(=O)c3ccccc3[C@](C)(C(=O)NCc3ccccc3)[C@@H]2c2ccc(CO)cc2)nc1`, the composite z-score in assay [1] is 0.625; in assay [2], 0.0083; in assay [3] it was 0.0898; in assay [4], -0.369; in assay [5], -0.378; in [6] it was 0.64. The composite z-score in [7] worked out at 0.635; in assay [9], 0.0665; in [10] it was 1.07; in assay [11], 0.596; in assay [15], 0.945; in assay [17], 0.0781. Also, the composite z-score is 0.184 in assay [18], -0.456 in [19] and 0.108 in assay [20]. Further, the z-score in [8] is 0.101 (inactive); in [12] it was 0.34 (inactive); in assay [13], -0.72 (inactive); in [14] it was -0.0557 (inactive); in assay [16], 0.148 (inactive).
Take `CN1C(=O)C2C=CC(C(O)c3ccc(I)cc3)N(Nc3ccccc3)C2C1=O` (stereo not given): the composite z-score was determined as 0.131 in assay [1]; 0.238 in assay [2]; 0.0253 in assay [3]; 0.846 in [4]; 1.26 in [5]; 1.56 in assay [6]. Moreover, the composite z-score was found to be 1.24 in assay [7]; 0.942 in [9]; 0.142 in assay [10]; 1.27 in assay [11]; 2.99 in [15]; 0.107 in [17]. The composite z-score in [18] is -0.111; in assay [19], 1.09; in [20] it was 0.0778. The z-score in [8] was 0.266 (inactive); in [12], -0.228 (inactive); in [13], -0.504 (inactive); in assay [14], 0.768 (inactive); in assay [16], -1.78 (inactive).
